# Assay results reported in PubChem BioAssay (NCATS).
# Inconclusive results are not listed. Calls of active or inactive are those of the source. Unless noted, the call rests on the fitted dose curve; in most records, active means well fitted curve in the direction sought with a large enough effect (not every such curve was filed as active); inconclusive means small, poorly fitted or top-dose-only effect, or effect the other way, or another doubt; inactive means no such curve, though single readings can be large or run the other way.
# Tested on: not listed separately
# Test: Cell Viability - LYMP1-002 - Assay at 16 hr (AID 948; active means well fitted cell-killing curve with a large enough effect)
# Conditions: LYMP1-002 lymphoblastoid cell viability; series mostly up to 92.2 µM
# Procedure, shortened: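 ATP luminescence (CellTiter-Glo) was measured after 16 hr compound exposure at 37 C of 2500 lymphoblastoid LYMP1-002 cells per well. Concentration-response curves were fitted with the Hill equation to give AC50.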
row,SMILES,outcome
1,COC(=O)[C@H]1[C@H]2C[C@@H]3c4[nH]c5cc(OC)ccc5c4CCN3C[C@H]2C[C@@H](OC(=O)c2cc(OC)c(OC)c(OC)c2)[C@@H]1OC,inactive
2,CCCCOCCOCCOCc1cc2c(cc1CCC)OCO2,inactive
3,NC(=Nc1ccccc1)Nc1ccccc1,inactive

# Target: Pyruvate kinase PKM (Homo sapiens) (UniProt P14618)
# Test: qHTS Assay for Activators of Human Muscle Pyruvate Kinase (AID 954)
# Conditions: purified human muscle pyruvate kinase, luciferase-coupled luminescence, 1 h; series mostly up to 57.5 µM
# Procedure, shortened: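 Luminescence from a luciferase ATP-detection/stop reagent reported PKM2 activity. Reactions contained 0.1 nM purified human enzyme, 0.5 mM PEP, 0.1 mM ADP and 7 mM MgCl2 at pH 7.2, run 1 h at RT.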
# Pyruvate kinase PKM (Homo sapiens), sequence (P14618 whole entry, looked up): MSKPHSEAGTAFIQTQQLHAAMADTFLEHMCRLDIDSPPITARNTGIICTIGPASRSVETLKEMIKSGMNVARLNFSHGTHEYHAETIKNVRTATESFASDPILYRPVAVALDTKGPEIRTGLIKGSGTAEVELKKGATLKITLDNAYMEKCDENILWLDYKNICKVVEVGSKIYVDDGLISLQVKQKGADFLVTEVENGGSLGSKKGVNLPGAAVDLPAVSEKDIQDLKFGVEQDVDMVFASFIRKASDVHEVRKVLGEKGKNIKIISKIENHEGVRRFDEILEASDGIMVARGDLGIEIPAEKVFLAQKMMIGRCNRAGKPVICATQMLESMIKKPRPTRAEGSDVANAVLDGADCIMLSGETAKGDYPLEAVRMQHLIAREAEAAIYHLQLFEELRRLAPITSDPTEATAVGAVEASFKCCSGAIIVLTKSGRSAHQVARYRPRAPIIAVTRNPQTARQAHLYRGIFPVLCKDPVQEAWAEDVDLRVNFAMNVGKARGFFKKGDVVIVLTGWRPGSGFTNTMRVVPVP
row,SMILES,outcome
1,CCc1c(C)[nH]c2c1C(=O)C(CN1CCOCC1)CC2 (stereo unspecified),inactive
2,CN(C)CC/C=C1\c2ccccc2COc2ccccc21,inactive
3,O=C1NCN(c2ccccc2)C12CCN(CCCC(c1ccc(F)cc1)c1ccc(F)cc1)CC2,inactive
4,C[C@]12CCC(=O)C=C1CC[C@@H]1[C@@H]2CC[C@@]2(C)[C@H]1CC[C@]2(O)C(=O)CO,inactive
5,C[C@]12C=CC(=O)C=C1CC[C@H]1[C@@H]3C[C@@H](O)[C@](O)(C(=O)CO)[C@@]3(C)C[C@H](O)[C@@]12F,inactive
6,CSc1ccc(C(=O)c2[nH]c(=O)[nH]c2C)cc1,inactive
7,COCC(=O)O[C@]1(CCN(C)CCCc2nc3ccccc3[nH]2)CCc2cc(F)ccc2[C@@H]1C(C)C,inactive
8,CCNC(=O)N1CCN(CCCC(c2ccc(F)cc2)c2ccc(F)cc2)CC1,inactive
9,C[N+](C)(C)CCCCCCCCCC[N+](C)(C)C,inactive
10,Brc1c(NC2=NCCN2)ccc2nccnc12,inactive
11,C[C@H](CS)C(=O)N1CCC[C@H]1C(=O)O,inactive
12,COC(=O)[C@H]1[C@H]2C[C@@H]3c4[nH]c5cc(OC)ccc5c4CCN3C[C@H]2C[C@@H](OC(=O)c2cc(OC)c(OC)c(OC)c2)[C@@H]1OC,inactive
13,C[C@]12CCC(=O)C=C1CC[C@@H]1[C@@H]2C(=O)C[C@@]2(C)[C@H]1CC[C@]2(O)C(=O)CO,inactive
